Reference: the supplement of paper PMC10849652
Of roughly 8,800 targets only a part is listed; those with a hit were picked by preference. About 0.5% of all pairs of compound and target were hits.

Experiments:
Experiment in all cases: log2 fold change, soluble protein after heating vs DMSO (PISA); higher = thermal stabilisation; K562 lysate, 10 uM; active = over 0.2 and 3.5 SD of the protein, either way, in both replicates (recomputed)
vemurafenib = compound: CCCS(=O)(=O)Nc1ccc(F)c(C(=O)c2c[nH]c3ncc(-c4ccc(Cl)cc4)cc23)c1F [vemurafenib]
Method in brief: (§1)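 K562 pellets were dounce-homogenised in PBS pH 7.4 containing 1 mM MgCl2, and the crude extract, at 1 mg/mL protein, was exposed to 10 μM compound for 30 min. Aliquots were heated for 3 min across 48°C-58°C, pooled, brought to 0.5% NP-40 at 4°C and spun at 21,000xg for 90 min, with the supernatant taken as soluble protein. TMTpro 16plex LC-MS/MS with equalised channel sums quantified that protein. Values are log-two fold changes in thermal stability relative to solvent controls, taken from duplicates.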

[1] = compound: CCCS(=O)(=O)Nc1ccc(F)c(C(=O)c2c[nH]c3ncc(Cl)cc23)c1F
Method in brief: as §1

barasertib = compound: CCN(CCCOc1ccc2c(Nc3cc(CC(=O)Nc4cccc(F)c4)[nH]n3)ncnc2c1)CCOP(=O)(O)O [barasertib]
Method in brief: as §1

[2] = compound: CC[C@@H]1C(=O)N(C)c2cnc(Nc3ccc(C(=O)NC4CCN(C)CC4)cc3OC)nc2N1C1CCCC1
Method in brief: as §1

volasertib = compound: CC[C@@H]1C(=O)N(C)c2cnc(Nc3ccc(C(=O)N[C@H]4CC[C@H](N5CCN(CC6CC6)CC5)CC4)cc3OC)nc2N1C(C)C [volasertib]
Method in brief: as §1

[3] = compound: CCn1c(C(=O)N(C2CC2)C2CC2)cc2c3c(ncn3C)c(Nc3cc(C)n(C)n3)nc21
Method in brief: as §1

[4] = compound: CCn1cc(-c2ccnc3[nH]c(-c4cccc(CN(C)C)c4)cc23)c(-c2ccc(NC(=O)N(C)C)cc2)n1
Method in brief: as §1

[5] = compound: CN1CCC(CNc2ccc3ncc(-c4cccc(OC(F)(F)F)c4)n3n2)CC1
Method in brief: as §1

saracatinib = compound: CN1CCN(CCOc2cc(OC3CCOCC3)c3c(Nc4c(Cl)ccc5c4OCO5)ncnc3c2)CC1 [saracatinib]
Method in brief: as §1

sotrastaurin = compound: CN1CCN(c2nc(C3=C(c4c[nH]c5ccccc45)C(=O)NC3=O)c3ccccc3n2)CC1 [sotrastaurin]
Method in brief: as §1

alvocidib = compound: CN1CC[C@H](c2c(O)cc(O)c3c(=O)cc(-c4ccccc4Cl)oc23)[C@H](O)C1 [alvocidib]
Method in brief: as §1

Tubastatin A = compound: CN1CCc2c(c3ccccc3n2Cc2ccc(C(=O)NO)cc2)C1 [Tubastatin A]
Method in brief: as §1

[6] = compound: CNC(=O)C1=CC=CC=C1NC2=NC(=NC=C2Cl)NC3=C(C=C(C=C3)N4CCOCC4)OC
Method in brief: as §1

defactinib = compound: CNC(=O)c1ccc(Nc2ncc(C(F)(F)F)c(NCc3nccnc3N(C)S(C)(=O)=O)n2)cc1 [defactinib]
Method in brief: as §1

[7] = compound: CNc1nc(-c2ccc3c(N)n[nH]c3c2)cc(N2C[C@@H](C(=O)NC3CCCCC3)CC[C@H]2C)n1
Method in brief: as §1

encorafenib = compound: COC(=O)N[C@@H](C)CNc1nccc(-c2cn(C(C)C)nc2-c2cc(Cl)cc(NS(C)(=O)=O)c2F)n1 [encorafenib]
Method in brief: as §1

[8] = compound: COC(=O)[C@H](CCSC)NC(=O)C1=C(C=C(C=C1)NC[C@H](CS)N)C2=CC=CC=C2
Method in brief: as §1

alisertib = compound: COc1cc(Nc2ncc3c(n2)-c2ccc(Cl)cc2C(c2c(F)cccc2OC)=NC3)ccc1C(=O)O [alisertib]
Method in brief: as §1

[9] = compound: COc1cc2nc(-c3cc(F)ccc3O)nc(N[C@@H]3CNC[C@H]3C(C)(C)O)c2cc1OC
Method in brief: as §1

gefitinib = compound: COc1cc2ncnc(Nc3ccc(F)c(Cl)c3)c2cc1OCCCN1CCOCC1 [gefitinib]
Method in brief: as §1

Measured: log2 fold change

INTS10 (UniProt Q9NVR2)
inactive: vemurafenib -0.008 | [1] -0.183 | barasertib 0.061 | [2] -0.129 | volasertib -0.088 | [3] -0.021 | [4] 0.14 | [5] -0.054 | saracatinib 0.052 | sotrastaurin 0.023 | alvocidib -0.009 | Tubastatin A -0.143 | [6] -0.033 | defactinib 0.016 | [7] -0.045 | encorafenib -0.017 | [8] 0.043 | alisertib -0.093 | [9] -0.097 | gefitinib 0.049

HEATR6 (UniProt Q6AI08)
Sequence of UniProt Q6AI08 (Q6AI08 whole entry, looked up): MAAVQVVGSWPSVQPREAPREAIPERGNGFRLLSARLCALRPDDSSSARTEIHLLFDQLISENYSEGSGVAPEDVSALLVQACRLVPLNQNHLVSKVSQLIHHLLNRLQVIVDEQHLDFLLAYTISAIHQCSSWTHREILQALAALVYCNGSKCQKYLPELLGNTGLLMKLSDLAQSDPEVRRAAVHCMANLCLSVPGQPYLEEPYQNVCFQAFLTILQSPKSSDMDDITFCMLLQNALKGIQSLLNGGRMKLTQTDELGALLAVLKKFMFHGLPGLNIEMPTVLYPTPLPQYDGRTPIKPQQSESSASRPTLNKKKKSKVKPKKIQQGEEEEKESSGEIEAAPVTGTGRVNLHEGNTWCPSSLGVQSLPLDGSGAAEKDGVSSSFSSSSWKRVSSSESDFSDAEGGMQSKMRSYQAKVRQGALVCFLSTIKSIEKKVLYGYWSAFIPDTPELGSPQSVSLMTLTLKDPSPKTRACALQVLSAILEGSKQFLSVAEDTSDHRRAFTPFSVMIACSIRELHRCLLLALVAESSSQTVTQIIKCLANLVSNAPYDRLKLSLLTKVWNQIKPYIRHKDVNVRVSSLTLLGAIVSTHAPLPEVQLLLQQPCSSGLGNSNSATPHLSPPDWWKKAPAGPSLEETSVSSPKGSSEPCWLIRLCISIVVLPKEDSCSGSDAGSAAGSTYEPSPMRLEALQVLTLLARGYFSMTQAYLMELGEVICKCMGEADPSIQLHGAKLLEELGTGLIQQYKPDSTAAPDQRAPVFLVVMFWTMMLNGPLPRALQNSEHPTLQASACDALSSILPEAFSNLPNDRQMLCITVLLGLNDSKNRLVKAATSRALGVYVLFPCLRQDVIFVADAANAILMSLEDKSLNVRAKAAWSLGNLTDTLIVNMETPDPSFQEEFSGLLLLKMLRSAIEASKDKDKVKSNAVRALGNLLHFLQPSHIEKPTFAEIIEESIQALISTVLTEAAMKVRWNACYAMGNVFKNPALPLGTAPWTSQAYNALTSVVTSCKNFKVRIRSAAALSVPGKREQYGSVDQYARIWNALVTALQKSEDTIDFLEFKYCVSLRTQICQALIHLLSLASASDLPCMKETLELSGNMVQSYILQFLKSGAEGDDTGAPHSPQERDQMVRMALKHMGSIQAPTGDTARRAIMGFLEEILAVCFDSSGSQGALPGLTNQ
inactive: vemurafenib 0.052 | [1] 0.031 | barasertib 0.109 | [2] -0.076 | volasertib -0.019 | [3] 0.073 | [4] -0.001 | [5] -0.008 | saracatinib -0.007 | sotrastaurin 0.064 | alvocidib 0.03 | Tubastatin A -0.1 | [6] 0.025 | defactinib 0.011 | [7] 0.008 | encorafenib 0.039 | [8] 0.101 | alisertib -0.028 | [9] -0.01 | gefitinib 0.001

GSTP1 (UniProt P09211)
active: [3] 0.324
inactive: vemurafenib -0.007 | [1] -0.017 | barasertib 0.008 | [2] 0.003 | volasertib 0.034 | [4] -0.059 | [5] 0.021 | saracatinib 0 | sotrastaurin -0.002 | alvocidib 0.04 | Tubastatin A -0.057 | [6] -0.017 | defactinib 0.008 | [7] -0.036 | encorafenib -0.052 | [8] 0.061 | alisertib 0.037 | [9] -0.008 | gefitinib 0.007

GTF2H1 (UniProt P32780)
inactive: vemurafenib 0.013 | [1] 0.014 | barasertib 0.014 | [2] -0.021 | volasertib -0.028 | [3] -0.028 | [4] -0.042 | [5] -0.075 | saracatinib 0.018 | sotrastaurin -0.012 | alvocidib -0.053 | Tubastatin A -0.023 | [6] 0.05 | defactinib 0.041 | [7] 0.031 | encorafenib -0.004 | [8] -0.059 | alisertib 0.065 | [9] -0.021 | gefitinib -0.015

GTF2I (UniProt P78347)
Sequence of UniProt P78347 (P78347 whole entry, looked up): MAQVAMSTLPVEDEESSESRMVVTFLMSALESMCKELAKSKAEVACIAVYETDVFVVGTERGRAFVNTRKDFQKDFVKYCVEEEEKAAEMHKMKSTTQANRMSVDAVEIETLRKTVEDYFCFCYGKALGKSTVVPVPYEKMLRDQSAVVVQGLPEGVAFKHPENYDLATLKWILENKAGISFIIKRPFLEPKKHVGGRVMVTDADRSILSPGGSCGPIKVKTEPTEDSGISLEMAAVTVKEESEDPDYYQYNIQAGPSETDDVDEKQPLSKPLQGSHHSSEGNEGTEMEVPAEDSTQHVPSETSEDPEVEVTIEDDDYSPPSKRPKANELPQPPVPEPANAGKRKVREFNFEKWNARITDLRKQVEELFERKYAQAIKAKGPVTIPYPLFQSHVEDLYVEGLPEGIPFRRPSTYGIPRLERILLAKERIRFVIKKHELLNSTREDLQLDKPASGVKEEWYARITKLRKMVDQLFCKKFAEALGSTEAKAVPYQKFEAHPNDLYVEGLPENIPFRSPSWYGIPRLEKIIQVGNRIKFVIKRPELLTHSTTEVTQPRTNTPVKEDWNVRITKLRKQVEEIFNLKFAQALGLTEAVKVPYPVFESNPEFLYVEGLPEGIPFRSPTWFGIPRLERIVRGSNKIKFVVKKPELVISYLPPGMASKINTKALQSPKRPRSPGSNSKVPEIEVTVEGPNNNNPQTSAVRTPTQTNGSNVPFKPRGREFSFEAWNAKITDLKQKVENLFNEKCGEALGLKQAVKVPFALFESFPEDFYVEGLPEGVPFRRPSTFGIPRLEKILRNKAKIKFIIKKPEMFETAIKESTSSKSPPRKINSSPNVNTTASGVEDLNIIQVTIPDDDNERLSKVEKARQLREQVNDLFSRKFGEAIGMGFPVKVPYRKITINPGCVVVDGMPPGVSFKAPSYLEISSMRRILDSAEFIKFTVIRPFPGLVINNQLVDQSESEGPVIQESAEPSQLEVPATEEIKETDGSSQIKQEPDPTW
inactive: vemurafenib -0.004 | [1] 0.031 | barasertib 0.034 | [2] -0.055 | volasertib -0.036 | [3] 0.005 | [4] -0.054 | [5] -0.033 | saracatinib 0.014 | sotrastaurin 0.01 | alvocidib 0.05 | Tubastatin A -0.096 | [6] 0.012 | defactinib 0.018 | [7] -0.035 | encorafenib 0.015 | [8] 0.14 | alisertib 0.011 | [9] 0.004 | gefitinib -0.01

IRF2BP1 (UniProt Q8IU81)
Sequence of UniProt Q8IU81 (Q8IU81 whole entry, looked up): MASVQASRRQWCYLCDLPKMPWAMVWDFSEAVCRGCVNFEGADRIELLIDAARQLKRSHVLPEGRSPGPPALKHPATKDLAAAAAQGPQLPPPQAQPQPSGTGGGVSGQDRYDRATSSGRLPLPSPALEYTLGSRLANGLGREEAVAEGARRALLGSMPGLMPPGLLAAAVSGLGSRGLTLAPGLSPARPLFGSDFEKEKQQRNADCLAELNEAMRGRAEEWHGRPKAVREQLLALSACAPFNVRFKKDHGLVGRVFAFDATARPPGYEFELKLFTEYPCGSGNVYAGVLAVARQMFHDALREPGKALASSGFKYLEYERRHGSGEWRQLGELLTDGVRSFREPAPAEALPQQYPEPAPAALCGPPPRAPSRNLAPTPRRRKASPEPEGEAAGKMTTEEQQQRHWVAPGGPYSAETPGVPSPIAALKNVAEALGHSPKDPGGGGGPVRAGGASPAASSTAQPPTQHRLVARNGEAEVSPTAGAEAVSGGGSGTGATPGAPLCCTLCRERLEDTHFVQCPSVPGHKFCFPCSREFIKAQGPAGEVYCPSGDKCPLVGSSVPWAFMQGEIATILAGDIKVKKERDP
inactive: vemurafenib 0.015 | [1] 0.023 | barasertib -0.003 | [2] 0.026 | volasertib -0.088 | [3] 0.014 | [4] 0.037 | [5] -0.06 | saracatinib 0 | sotrastaurin 0.01 | alvocidib -0.029 | Tubastatin A -0.047 | [6] 0.095 | defactinib 0.045 | [7] 0.091 | encorafenib 0.025 | [8] 0.117 | alisertib 0.042 | [9] 0.038 | gefitinib -0.003

HSPA14 (UniProt Q0VDF9)
inactive: vemurafenib 0.023 | [1] 0.011 | barasertib 0.001 | [2] -0.026 | volasertib -0.043 | [3] 0.013 | [4] 0.04 | [5] -0.021 | saracatinib 0.002 | sotrastaurin 0.039 | alvocidib 0.001 | Tubastatin A -0.081 | [6] 0.01 | defactinib 0.012 | [7] -0.011 | encorafenib -0.004 | [8] 0.153 | alisertib 0.028 | [9] 0 | gefitinib 0.02

GSTM4 (UniProt Q03013)
inactive: vemurafenib 0.055 | [1] 0.034 | barasertib -0.044 | [2] 0.024 | volasertib 0.03 | [3] 0.009 | [4] -0.114 | [5] 0.038 | saracatinib -0.13 | sotrastaurin -0.05 | alvocidib 0.006 | Tubastatin A -0.012 | [6] 0.029 | defactinib 0.006 | [7] 0.077 | encorafenib -0.117 | [8] 0.095 | alisertib 0.03 | [9] 0.002 | gefitinib 0.075

KDM6A (UniProt O15550)
inactive: vemurafenib -0.045 | [1] 0.006 | barasertib 0.017 | [2] 0.035 | volasertib -0.036 | [3] -0.017 | [4] 0.089 | [5] 0.067 | saracatinib 0.029 | sotrastaurin -0.01 | alvocidib -0.057 | Tubastatin A -0.057 | [6] 0.041 | defactinib -0.048 | [7] 0.006 | encorafenib 0.054 | [8] 0.018 | alisertib -0.025 | [9] -0.005 | gefitinib -0.011

HNRNPH2 (UniProt P55795)
Sequence of UniProt P55795 (P55795 whole entry, looked up): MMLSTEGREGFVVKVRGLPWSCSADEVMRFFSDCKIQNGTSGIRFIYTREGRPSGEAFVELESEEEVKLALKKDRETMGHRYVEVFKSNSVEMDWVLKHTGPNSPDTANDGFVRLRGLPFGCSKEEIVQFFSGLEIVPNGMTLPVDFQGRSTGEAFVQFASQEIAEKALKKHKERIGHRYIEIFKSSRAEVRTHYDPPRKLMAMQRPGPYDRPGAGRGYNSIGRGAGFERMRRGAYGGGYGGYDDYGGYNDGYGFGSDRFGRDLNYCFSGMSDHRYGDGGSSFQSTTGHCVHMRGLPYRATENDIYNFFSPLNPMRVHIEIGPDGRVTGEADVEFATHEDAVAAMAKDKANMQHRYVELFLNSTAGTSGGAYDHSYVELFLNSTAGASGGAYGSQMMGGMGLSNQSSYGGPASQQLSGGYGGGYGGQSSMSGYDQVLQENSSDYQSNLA
inactive: vemurafenib -0.004 | [1] 0.025 | barasertib -0.003 | [2] 0.05 | volasertib -0.056 | [3] 0.008 | [4] -0.01 | [5] -0.056 | saracatinib -0.025 | sotrastaurin -0.074 | alvocidib -0.003 | Tubastatin A -0.209 | [6] 0.02 | defactinib 0.019 | [7] -0.043 | encorafenib 0.037 | [8] -0.032 | alisertib -0.004 | [9] -0.007 | gefitinib -0.047

GTF3C3 (UniProt Q9Y5Q9)
Sequence of UniProt Q9Y5Q9 (Q9Y5Q9 whole entry, looked up): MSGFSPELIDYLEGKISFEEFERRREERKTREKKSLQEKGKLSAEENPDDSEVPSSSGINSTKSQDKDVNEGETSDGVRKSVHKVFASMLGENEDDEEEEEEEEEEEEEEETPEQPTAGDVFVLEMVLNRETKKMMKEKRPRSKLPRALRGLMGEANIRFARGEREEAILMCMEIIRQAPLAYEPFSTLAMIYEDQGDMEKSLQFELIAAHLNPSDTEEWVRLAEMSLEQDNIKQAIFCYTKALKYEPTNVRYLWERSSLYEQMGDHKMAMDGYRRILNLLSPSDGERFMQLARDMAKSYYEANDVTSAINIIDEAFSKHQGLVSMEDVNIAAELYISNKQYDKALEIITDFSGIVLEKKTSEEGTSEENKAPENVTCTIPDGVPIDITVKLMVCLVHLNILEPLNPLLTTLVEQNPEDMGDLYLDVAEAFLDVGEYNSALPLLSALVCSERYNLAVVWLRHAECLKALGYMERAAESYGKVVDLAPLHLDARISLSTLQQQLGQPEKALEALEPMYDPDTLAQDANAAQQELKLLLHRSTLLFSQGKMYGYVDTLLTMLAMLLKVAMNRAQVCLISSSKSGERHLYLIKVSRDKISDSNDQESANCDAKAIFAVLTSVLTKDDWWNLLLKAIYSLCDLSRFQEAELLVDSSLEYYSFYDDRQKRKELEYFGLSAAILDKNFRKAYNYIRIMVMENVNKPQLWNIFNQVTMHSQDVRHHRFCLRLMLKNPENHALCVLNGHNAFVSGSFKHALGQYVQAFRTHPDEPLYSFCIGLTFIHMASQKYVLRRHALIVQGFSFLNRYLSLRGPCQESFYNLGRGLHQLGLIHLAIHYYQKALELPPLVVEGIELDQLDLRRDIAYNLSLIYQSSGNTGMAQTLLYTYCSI
inactive: vemurafenib 0.062 | [1] 0.06 | barasertib 0.01 | [2] -0.088 | volasertib -0.014 | [3] 0.003 | [4] -0.158 | [5] 0.005 | saracatinib 0.049 | sotrastaurin -0.013 | alvocidib -0.018 | Tubastatin A -0.147 | [6] 0.043 | defactinib -0.007 | [7] 0.04 | encorafenib -0.001 | [8] 0.065 | alisertib -0.006 | [9] 0.02 | gefitinib -0.006

GLYR1 (UniProt Q49A26)
inactive: vemurafenib -0.059 | [1] 0.019 | barasertib 0.162 | [2] 0.045 | volasertib -0.005 | [3] 0.011 | [4] -0.088 | [5] 0.038 | saracatinib 0.05 | sotrastaurin 0.064 | alvocidib 0.013 | Tubastatin A -0.007 | [6] -0.046 | defactinib -0.084 | [7] -0.078 | encorafenib -0.001 | [8] 0.074 | alisertib -0.011 | [9] -0.046 | gefitinib -0.093

HSPA8 (UniProt P11142)
inactive: vemurafenib -0.024 | [1] 0.003 | barasertib -0.035 | [2] -0.031 | volasertib -0.003 | [3] 0.002 | [4] -0.005 | [5] 0.014 | saracatinib -0.001 | sotrastaurin 0.004 | alvocidib 0.005 | Tubastatin A 0.056 | [6] -0.036 | defactinib -0.003 | [7] -0.019 | encorafenib -0.004 | [8] 0.009 | alisertib 0.002 | [9] -0.004 | gefitinib 0.008

HS1BP3 (UniProt Q53T59)
inactive: vemurafenib -0.003 | [1] -0.012 | barasertib 0.056 | [2] 0.029 | volasertib -0.002 | [3] 0.014 | [4] -0.238 | [5] 0.092 | saracatinib 0.082 | sotrastaurin 0.013 | alvocidib -0.054 | Tubastatin A 0.034 | [6] -0.015 | defactinib -0.016 | [7] -0.052 | encorafenib 0.009 | [8] -0.088 | alisertib -0.021 | [9] 0.021 | gefitinib -0.031

HK2 (UniProt P52789)
Sequence of UniProt P52789 (P52789 whole entry, looked up): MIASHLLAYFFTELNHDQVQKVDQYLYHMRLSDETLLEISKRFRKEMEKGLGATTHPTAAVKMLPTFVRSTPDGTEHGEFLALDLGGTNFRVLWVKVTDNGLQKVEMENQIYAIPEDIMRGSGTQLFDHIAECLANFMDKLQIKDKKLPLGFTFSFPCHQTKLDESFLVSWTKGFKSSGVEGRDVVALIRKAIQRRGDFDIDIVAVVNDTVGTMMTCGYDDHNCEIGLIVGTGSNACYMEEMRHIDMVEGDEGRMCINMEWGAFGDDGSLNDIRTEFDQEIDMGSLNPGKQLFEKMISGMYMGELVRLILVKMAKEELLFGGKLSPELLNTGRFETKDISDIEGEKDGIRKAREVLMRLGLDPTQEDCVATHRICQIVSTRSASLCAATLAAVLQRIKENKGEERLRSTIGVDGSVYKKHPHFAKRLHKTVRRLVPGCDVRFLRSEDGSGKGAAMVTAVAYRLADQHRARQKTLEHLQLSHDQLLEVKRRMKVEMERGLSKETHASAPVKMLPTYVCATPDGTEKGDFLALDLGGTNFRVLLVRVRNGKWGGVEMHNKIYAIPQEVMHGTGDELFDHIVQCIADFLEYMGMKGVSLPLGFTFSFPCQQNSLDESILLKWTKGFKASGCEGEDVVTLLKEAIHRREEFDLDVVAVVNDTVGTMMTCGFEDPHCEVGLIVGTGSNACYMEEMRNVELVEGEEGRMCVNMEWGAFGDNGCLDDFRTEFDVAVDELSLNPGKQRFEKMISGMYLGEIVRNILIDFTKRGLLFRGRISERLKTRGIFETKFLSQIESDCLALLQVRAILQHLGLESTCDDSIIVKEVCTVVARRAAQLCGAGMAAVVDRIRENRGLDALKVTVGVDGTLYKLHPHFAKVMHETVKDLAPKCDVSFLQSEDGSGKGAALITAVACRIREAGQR
inactive: vemurafenib 0.046 | [1] 0.006 | barasertib 0.009 | [2] -0.044 | volasertib -0.049 | [3] 0.023 | [4] -0.015 | [5] -0.075 | saracatinib -0.009 | sotrastaurin 0.001 | alvocidib 0.006 | Tubastatin A -0.17 | [6] 0.024 | defactinib 0.017 | [7] -0.006 | encorafenib 0 | [8] 0.165 | alisertib 0.023 | [9] -0.031 | gefitinib -0.016

INTS8 (UniProt Q75QN2)
inactive: vemurafenib 0.016 | [1] 0.02 | barasertib -0.131 | [2] -0.024 | volasertib -0.061 | [3] 0.041 | [4] -0.075 | [5] 0.037 | saracatinib 0.09 | sotrastaurin 0.084 | alvocidib -0.011 | Tubastatin A -0.013 | [6] 0.083 | defactinib 0.084 | [7] 0.011 | encorafenib 0.098 | [8] -0.111 | alisertib -0.008 | [9] -0.033 | gefitinib -0.04
